Source: PubChem BioAssay (NCATS)
Records with an inconclusive call do not appear. Activity calls are given as the source filed them. Unless noted, calls come from the whole dose curve; as a rule, active = well fitted curve in the direction sought with a large enough effect; inconclusive = small, poorly fitted or top-dose-only effect, or another doubt; inactive = no such curve, though single readings can be large; an effect the other way counts as inactive or inconclusive.

What was measured:
[1] = molecular target: Lysosomal acid glucosylceramidase (Homo sapiens) (UniProt P04062); experiment: Glucocerebrosidase-p2 (AID 348; in the data active = potency below about 10 µM; note: potency is the fitted concentration of half-maximal effect); details: purified GBA, blue fluorogenic substrate, 40 min
Summary of the method: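 Normal human glucocerebrosidase (0.2 nM) with blue fluorogenic substrate (80 uM final) in citrate/phosphate pH 5.9 with 10mM sodium taurocholate, 0.01% tween-20; 40 min RT, NaOH/glycine stop; fluorescence Ex 365/Em 440; AC50 from a titration from 0.6 nM upwards.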

[2] = AP1 Signaling Pathway (AID 357; active = well fitted curve in either direction with a large enough effect, not every such curve was filed as active;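 note: ME-180 reporter cells stimulated with EGF at its EC50 level; % is set by controls: 0 for no effect and ±100 for the full control effect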); details: ME-180 AP-1-bla reporter, EGF-induced, beta-lactamase ratio, 5 h; at 7.69 µM (top of the series) unless noted
Summary of the method: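 Read-out was the 460nm/530nm emission ratio (excitation 405nm) after CCF4 loading for 2.5 hours at room temperature. Cells carried an AP-1-driven beta-lactamase reporter, were stimulated with EC50 EGF plus compound for 5 hours, and AC50 values came from titrations.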

[3] = molecular target: Cytochrome P450 1A2 (Homo sapiens) (UniProt P05177); experiment: p450-cyp1a2 (AID 410; calls by dose curve; note: potency is the fitted concentration of half-maximal effect)
Summary of the method: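 O-Demethylation of luciferin 6' methyl ether by human CYP1A2 is monitored as luciferase luminescence. Substrate sits at Km (100uM); enzyme is 20nM. Values are scaled to 57 uM furafylline as maximal inhibition.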

[4] = NFAT Signaling Pathway (AID 444; active = well fitted curve in either direction with a large enough effect, not every such curve was filed as active;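 note: carbachol stimulus at about its EC50 of 1 µM final; % is set by controls: 0 for no effect and ±100 for the full control effect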); details: Jurkat NFAT-bla M1, carbachol, beta-lactamase ratio, 5 h; at 7.69 µM (top of the series) unless noted
Summary of the method: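 Jurkat cells with NFAT-driven β-lactamase reporter and co-expressed M1 receptor, stimulated with carbachol (final 1 uM, ~EC50), compound titration, 5 h at 37 °C. CCF4 loaded 1 h at RT; 460/530 nm ratio gave %activity and AC50.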

[5] = Stat Signaling Pathway (AID 446; active = well fitted curve in either direction with a large enough effect, not every such curve was filed as active;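 note: ME-180 cervical cancer cells given 40 pM IL-6 alongside compound; SIE-controlled beta-lactamase reporter measured as 460/530 nm FRET emission ratio; % is set by controls: 0 for no effect and ±100 for the full control effect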); details: ME-180 SIE beta-lactamase reporter, IL-6 stimulated, 5 h; at 7.69 µM (top of the series) unless noted
Summary of the method: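 FRET read-out (405 nm excitation, 460/530 nm emission) of a beta-lactamase reporter under a STAT-inducible element in ME-180 cervical carcinoma cells. Cells with compound receive 40 pM IL-6 for 5 h. Values are normalised to AC90 stimulation and AC90 JAK-inhibitor controls.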

[6] = molecular target: Glucocorticoid receptor (Homo sapiens) (UniProt P04150); experiment: GR-GFP Redistribution (AID 450;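 active = compounds whose dose series gives a full or clear partial fitted curve of increased nuclear translocation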; note: potency is the fitted concentration of half-maximal effect); details: U2OS GR-GFP nuclear translocation, laser cytometry, 2 h
[7] = molecular target: Glucocorticoid receptor (Homo sapiens) (UniProt P04150); experiment: GR-EFC Redistribution (AID 451; calls by dose curve; note: potency is the fitted concentration of half-maximal effect); details: CHO-K1 GR-EFC translocation, beta-gal luminescence, 2 h
Summary of the method: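 CHO-K1 cells expressing nuclear EA and GR-ED fragments of b-gal; compounds titrated up to 46 uM final, 2 h at 37 C. GR nuclear translocation read as complemented b-gal luminescence after 1 h RT detection.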

[8] = molecular target: Mitogen-activated protein kinase 10 (Mus musculus) (UniProt Q61831); experiment: JNK3 AlphaScreen Assay (AID 530; active = well fitted curve in either direction with a large enough effect, not every such curve was filed as active;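 note: kinase came from lysate of stimulated human HepG2 cells; signal reports phosphorylation of biotinylated GST-cJun 1-79 at Ser73 with 10 µM ATP; % is set by controls: 0 for no effect and ±100 for the full control effect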)
Summary of the method: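 Activity was read by AlphaScreen after JNK3-containing HepG2 lysate (cytokine pre-activated) phosphorylated biotinylated GST-cJun with 10 uM ATP at room temperature. Phospho-Ser73 cJun antibody with Protein-A acceptor beads provided detection.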

[9] = molecular target: 3',5'-cyclic-AMP phosphodiesterase 4B (Homo sapiens) (UniProt Q07343); experiment: qHTS Assay for Inhibitors of PDE-IV (AID 607; active = well fitted activation curve with a large enough effect in the main read-out, with a control signal flat, not every such curve was filed as active; note: % of control where 0% means no effect)
Summary of the method: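 Cell-based read-out of cAMP via a modified cyclic nucleotide-gated channel and membrane potential dye (535/590 nm) in HEK293 cells expressing PDE4 endogenously. Compounds tested up to 22.9 uM final; 100 uM RO 20-1724 reference.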

[10] = molecular target: Cytochrome P450 3A4 (Homo sapiens) (UniProt P08684); experiment: qHTS Assay for Activators of Cytochrome P450 3A4 (AID 885); note: nearly all actives have a fitted effect of over 65% in size
Summary of the method: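 Luminescent readout of luciferin formed from 25 uM Luciferin-PPXE (KM level) by 20 nM CYP3A4 in 200 mM KPO4, with 60 min NADPH-driven reaction at room temperature after 10 min compound exposure. Ketoconazole (57 uM) defined 100% inhibition.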

[11] = qHTS Assay for Lipid Storage Modulators (AID 1519; calls by dose curve); details: Drosophila S3 cells, BODIPY lipid droplet/cell ratio, laser cytometry, cells loaded with oleic acid; for activity change, negative = inhibition: at 57.5 µM (top of the series)
Summary of the method: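 Cells seeded at 5,000 per well were treated with compounds over a concentration series and loaded with oleic acid (400 uM, as added). Lipid droplet fluorescence (488 nm excitation, 500-530 nm channel) was read by laser-scanning cytometry and normalized to 20 uM Triacsin C.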

[12] = molecular target: Dual specificity protein kinase CLK4 (Homo sapiens) (UniProt Q9HAZ1); experiment: qHTS Assay for Inhibitors of CDC-like Kinase 4 (ADP-FP Assay) (AID 1795); note: nearly all actives have a fitted effect of over 60% in size; note: potency is the fitted concentration of half-maximal effect
Summary of the method: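 FP readout: Orange Transcreener ADP2 tracer (4 nM) plus ADP antibody, read after 30 min at room temperature. Kinase step: 6.25 nM Clk4, 100 uM RS peptide, 1 uM ATP, pH 7.5, 1 h.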

[13] = molecular target: Ubiquitin carboxyl-terminal hydrolase 1 (Homo sapiens) (UniProt O94782); experiment: Inhibitors of USP1/UAF1: Pilot qHTS (AID 504865); note: nearly all actives have a fitted effect of over 35% in size; note: potency is the fitted concentration of half-maximal effect
Summary of the method: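 1nM USP1/UAF1 + cpd, 15 min RT; start w/ Ub-Rho 150nM final; kinetic FL 480/540 nm, 6 reads q60 s. Buffer 50mM HEPES pH 7.8, 0.5mM EDTA, 1mM TCEP, 0.01% Tween-20, 0.1 mg/ml BSA.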

[14] = Primary qHTS for small molecule stabilizers of the endoplasmic reticulum resident proteome: Secreted ER Calcium Modulated Protein (SERCaMP) assay (AID 1508630); note: % is set by controls: 0 for no effect and ±100 for the full control effect
Summary of the method: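 The SH-SY5Y reporter protocol was run at 3 concentrations up to 38.3 uM (primary) or 11 concentrations (follow-up): 16 h compound, 100 nM thapsigargin for 4 h, then extracellular luciferase luminescence.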

[15] = qHTS Assay for Identification of Small Molecule Agonists for Hypoxia Response Element Signaling Pathway (AID 914; active = well fitted activation curve with a large enough effect in the signal ratio, with a control signal flat, not every such curve was filed as active; the % refers to the signal ratio; note: potency is the fitted concentration of half-maximal effect; for activation: % of control where 0% means no effect); details: ME-180 (cervical carcinoma) HRE-bla reporter, beta-lactamase ratio, CoCl2, 17 h; activation: stronger effect = higher value
Summary of the method: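 HRE-bla ME-180 assay for agonist-like enhancement of an EC50 CoCl2 stimulus: 17 h at 37 degrees Celsius, CCF4 for 2.5 h, ratiometric 460/530 nm signal converted to %Activity and fitted to AC50.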

[16] = molecular target: Cytochrome P450 2C19 (Homo sapiens) (UniProt P33261); experiment: qHTS Assay for Inhibitors and Substrates of Cytochrome P450 2C19 (AID 899); note: potency is the fitted concentration of half-maximal effect; nearly all actives have a fitted effect of over 60% in size
Summary of the method: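 Signal comes from luciferase acting on luciferin released by CYP2C19-mediated hydroxylation of Luciferin-H EGE, 10uM (KM). Assay mix: 5nM enzyme, 50mM KPO4; 60 min at 37C with NADPH regeneration. Data normalized against 57uM ketoconazole.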

[17] = molecular target: Cytochrome P450 3A4 (Homo sapiens) (UniProt P08684); experiment: qHTS Assay for Inhibitors and Substrates of Cytochrome P450 3A4 (AID 884); note: potency is the fitted concentration of half-maximal effect; nearly all actives have a fitted effect of over 50% in size
Summary of the method: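 Luminescent readout of luciferin produced by CYP3A4 (20 nM) dealkylation of Luciferin-PPXE, 25 uM (its KM). NADPH-driven reaction ran 60 min at RT after 10 min compound preincubation; data scaled to 57 uM ketoconazole as 100% inhibition.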

[18] = measured here: cell count channel max response
[19] = measured here: lipid channel max response

Cytochrome P450 3A4 (Homo sapiens), sequence (P08684 whole entry, looked up): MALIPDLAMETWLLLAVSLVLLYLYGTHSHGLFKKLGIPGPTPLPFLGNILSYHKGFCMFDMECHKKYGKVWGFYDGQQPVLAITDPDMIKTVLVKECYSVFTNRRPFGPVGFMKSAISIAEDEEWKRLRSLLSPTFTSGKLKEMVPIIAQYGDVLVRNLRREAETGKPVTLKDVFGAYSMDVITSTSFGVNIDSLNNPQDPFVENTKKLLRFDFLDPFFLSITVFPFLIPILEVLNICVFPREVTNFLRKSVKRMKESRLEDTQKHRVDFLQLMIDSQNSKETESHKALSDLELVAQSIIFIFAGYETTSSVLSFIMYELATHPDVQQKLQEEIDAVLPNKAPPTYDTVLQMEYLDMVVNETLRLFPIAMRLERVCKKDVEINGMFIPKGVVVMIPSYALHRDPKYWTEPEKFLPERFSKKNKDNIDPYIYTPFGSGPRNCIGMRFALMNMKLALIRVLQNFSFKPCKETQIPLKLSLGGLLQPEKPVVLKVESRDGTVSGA
Glucocorticoid receptor (Homo sapiens), sequence (P04150 whole entry, looked up, the tested form may be a part): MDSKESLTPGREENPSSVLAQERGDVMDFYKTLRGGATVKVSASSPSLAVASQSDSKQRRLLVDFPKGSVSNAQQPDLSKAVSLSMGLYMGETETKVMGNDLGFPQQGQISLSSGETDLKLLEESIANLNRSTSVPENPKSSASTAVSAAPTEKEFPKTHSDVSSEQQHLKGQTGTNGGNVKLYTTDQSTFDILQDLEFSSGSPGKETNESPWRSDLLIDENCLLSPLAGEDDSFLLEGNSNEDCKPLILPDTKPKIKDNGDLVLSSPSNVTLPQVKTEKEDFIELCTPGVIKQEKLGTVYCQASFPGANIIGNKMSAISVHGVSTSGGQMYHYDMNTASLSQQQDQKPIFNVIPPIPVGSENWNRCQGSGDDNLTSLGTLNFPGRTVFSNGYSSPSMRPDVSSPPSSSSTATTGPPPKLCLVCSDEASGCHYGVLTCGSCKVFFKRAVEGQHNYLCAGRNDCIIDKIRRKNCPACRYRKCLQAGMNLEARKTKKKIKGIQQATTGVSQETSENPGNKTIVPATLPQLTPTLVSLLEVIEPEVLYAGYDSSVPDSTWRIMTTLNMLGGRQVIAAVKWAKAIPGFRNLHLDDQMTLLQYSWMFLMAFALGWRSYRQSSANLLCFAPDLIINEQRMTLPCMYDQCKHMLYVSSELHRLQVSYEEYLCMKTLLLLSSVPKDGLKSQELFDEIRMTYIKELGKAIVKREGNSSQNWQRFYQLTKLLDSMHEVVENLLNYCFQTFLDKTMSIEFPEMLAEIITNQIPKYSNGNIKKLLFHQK
3',5'-cyclic-AMP phosphodiesterase 4B (Homo sapiens), sequence (Q07343 whole entry, looked up): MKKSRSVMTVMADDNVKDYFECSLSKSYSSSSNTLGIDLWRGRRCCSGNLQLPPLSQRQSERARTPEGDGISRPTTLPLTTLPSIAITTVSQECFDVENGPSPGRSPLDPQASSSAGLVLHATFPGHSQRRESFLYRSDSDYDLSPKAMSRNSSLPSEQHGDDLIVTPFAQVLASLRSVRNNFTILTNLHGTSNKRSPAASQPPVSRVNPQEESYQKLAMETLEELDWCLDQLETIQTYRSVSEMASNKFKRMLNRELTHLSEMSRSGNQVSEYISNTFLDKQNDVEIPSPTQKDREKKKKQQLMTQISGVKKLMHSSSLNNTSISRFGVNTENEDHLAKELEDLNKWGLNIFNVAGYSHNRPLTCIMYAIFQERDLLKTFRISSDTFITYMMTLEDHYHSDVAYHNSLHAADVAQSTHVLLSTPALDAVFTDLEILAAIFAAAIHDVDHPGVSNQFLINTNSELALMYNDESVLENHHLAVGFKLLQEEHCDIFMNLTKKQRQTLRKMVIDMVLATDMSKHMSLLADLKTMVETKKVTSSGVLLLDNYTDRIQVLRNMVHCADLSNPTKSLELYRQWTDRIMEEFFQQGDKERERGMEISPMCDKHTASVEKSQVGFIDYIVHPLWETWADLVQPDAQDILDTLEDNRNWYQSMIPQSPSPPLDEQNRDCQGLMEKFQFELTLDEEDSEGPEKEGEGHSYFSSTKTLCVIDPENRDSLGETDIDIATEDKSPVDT
Dual specificity protein kinase CLK4 (Homo sapiens), sequence (Q9HAZ1 whole entry, looked up): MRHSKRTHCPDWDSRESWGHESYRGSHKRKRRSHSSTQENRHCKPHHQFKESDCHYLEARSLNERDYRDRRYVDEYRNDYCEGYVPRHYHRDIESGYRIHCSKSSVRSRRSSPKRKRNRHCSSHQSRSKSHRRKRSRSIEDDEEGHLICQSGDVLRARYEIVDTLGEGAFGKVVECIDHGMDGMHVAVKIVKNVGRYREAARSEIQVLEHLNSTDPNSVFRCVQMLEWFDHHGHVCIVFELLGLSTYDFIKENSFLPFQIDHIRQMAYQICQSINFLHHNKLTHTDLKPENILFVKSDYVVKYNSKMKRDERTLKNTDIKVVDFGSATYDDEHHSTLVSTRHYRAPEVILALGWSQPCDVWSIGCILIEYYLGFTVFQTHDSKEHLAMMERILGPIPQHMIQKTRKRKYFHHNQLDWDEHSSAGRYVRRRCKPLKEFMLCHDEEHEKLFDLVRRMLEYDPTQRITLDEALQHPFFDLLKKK
Ubiquitin carboxyl-terminal hydrolase 1 (Homo sapiens), sequence (O94782 whole entry, looked up): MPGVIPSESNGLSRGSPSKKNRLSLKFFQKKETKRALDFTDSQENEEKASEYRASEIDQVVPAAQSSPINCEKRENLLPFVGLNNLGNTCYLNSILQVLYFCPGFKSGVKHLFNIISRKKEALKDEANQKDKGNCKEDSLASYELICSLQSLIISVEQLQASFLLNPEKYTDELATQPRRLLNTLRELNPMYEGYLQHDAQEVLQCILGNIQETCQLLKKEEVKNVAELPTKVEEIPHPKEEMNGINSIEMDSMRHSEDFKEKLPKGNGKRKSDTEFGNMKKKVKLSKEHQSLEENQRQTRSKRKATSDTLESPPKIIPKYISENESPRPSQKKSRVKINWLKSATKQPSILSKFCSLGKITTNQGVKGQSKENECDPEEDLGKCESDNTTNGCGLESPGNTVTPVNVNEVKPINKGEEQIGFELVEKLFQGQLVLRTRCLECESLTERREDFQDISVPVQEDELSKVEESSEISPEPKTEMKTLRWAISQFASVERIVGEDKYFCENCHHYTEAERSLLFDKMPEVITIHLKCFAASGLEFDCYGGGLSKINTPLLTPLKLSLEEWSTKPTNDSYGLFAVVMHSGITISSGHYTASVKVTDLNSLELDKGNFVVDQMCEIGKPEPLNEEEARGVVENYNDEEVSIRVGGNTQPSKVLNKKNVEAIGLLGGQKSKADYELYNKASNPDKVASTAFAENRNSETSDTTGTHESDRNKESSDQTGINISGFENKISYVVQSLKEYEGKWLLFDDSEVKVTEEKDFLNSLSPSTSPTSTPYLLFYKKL
Cytochrome P450 1A2 (Homo sapiens), sequence (P05177 whole entry, looked up): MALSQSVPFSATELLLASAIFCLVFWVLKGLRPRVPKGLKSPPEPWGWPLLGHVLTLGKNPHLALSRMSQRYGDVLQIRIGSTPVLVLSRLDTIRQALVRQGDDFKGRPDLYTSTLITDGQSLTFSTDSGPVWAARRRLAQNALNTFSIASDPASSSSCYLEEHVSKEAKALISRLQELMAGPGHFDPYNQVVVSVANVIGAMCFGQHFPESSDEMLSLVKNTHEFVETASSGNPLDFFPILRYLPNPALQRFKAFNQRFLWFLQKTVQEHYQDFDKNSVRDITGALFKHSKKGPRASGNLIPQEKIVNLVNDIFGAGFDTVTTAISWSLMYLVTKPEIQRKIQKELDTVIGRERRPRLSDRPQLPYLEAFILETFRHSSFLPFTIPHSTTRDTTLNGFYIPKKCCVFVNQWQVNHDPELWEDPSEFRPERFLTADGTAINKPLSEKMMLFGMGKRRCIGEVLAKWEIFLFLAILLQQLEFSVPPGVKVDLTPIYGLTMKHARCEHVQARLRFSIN
Lysosomal acid glucosylceramidase (Homo sapiens), sequence (P04062 whole entry, looked up): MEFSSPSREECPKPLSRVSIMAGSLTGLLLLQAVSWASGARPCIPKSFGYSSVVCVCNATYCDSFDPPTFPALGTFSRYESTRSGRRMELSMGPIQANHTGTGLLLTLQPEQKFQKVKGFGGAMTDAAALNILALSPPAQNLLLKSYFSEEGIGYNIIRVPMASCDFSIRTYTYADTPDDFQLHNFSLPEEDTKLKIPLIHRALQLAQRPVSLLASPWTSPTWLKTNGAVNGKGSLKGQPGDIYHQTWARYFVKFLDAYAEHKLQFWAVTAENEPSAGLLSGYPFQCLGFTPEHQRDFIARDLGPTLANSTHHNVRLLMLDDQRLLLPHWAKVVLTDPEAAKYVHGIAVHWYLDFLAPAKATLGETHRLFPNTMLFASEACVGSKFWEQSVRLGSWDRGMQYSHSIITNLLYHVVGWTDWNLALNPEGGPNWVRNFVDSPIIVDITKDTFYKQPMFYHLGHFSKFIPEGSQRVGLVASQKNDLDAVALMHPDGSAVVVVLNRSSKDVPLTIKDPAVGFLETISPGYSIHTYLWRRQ
Cytochrome P450 2C19 (Homo sapiens), sequence (P33261 whole entry, looked up): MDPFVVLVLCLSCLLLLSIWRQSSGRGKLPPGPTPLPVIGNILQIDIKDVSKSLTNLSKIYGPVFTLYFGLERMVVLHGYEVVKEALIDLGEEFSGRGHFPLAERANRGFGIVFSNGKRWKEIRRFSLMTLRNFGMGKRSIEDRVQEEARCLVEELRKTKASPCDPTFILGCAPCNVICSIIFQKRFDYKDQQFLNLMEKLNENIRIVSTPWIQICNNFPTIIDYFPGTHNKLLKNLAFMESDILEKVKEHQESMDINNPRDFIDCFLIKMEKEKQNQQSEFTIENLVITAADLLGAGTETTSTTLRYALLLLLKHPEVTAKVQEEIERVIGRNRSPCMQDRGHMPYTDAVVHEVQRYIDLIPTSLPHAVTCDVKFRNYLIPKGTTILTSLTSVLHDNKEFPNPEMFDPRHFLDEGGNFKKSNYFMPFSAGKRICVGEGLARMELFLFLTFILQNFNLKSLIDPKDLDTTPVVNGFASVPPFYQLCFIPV

SMILES | Potency [1] | activity change, negative = inhibition [2] | Potency [3] | activity change, negative = inhibition [4] | activity, negative = inhibition [5] | Potency [6] | Potency [7] | outcome [8] | Potency [9] | Potency [10] | activity change, negative = inhibition [11] | max response [11, 18] [%] | max response [11, 19] [%] | Potency [12] | Potency [13] | Potency [14] | activation [15] | Potency [16] | Potency [17] | Potency [15]
COc1ccc(Oc2ncc3ncc(=O)n(C)c3n2)cc1 | > 11.4 µM (inactive) | -12.2% (inactive) | 3.98 µM (active) | -6.92% (inactive) | -7.6% (inactive) | > 9.22 µM (inactive) | > 46 µM (inactive) | inactive | inactive | inactive | 5.63% (inactive) | 9.26 | 14.1 | inactive | inactive | inactive |  |  |  | 
CN(C)C(=O)c1ccc(-c2ccc3ncnc(N4CCC(C(=O)O)CC4)c3c2)cc1 | > 11.4 µM (inactive) | 0.539% (inactive) |  | 7.54% (inactive) | -4.54% (inactive) | > 46 µM (inactive) | > 46 µM (inactive) | inactive | inactive |  | 3.56% (inactive) | 20.3 | 23.2 | inactive | inactive | inactive | -0.026% (inactive) |  |  | 
COc1cccc(Nc2ncc3nc(-c4cn(C)c5ccccc45)c(=O)n(CCC#N)c3n2)c1 | > 11.4 µM (inactive) | -25.6% (inactive) | 20 µM (active) | -5.99% (inactive) | -9.25% (inactive) | > 9.22 µM (inactive) | > 46 µM (inactive) | inactive | inactive | inactive | 2.44% (inactive) | 27 | 27.4 | inactive | inactive | inactive |  |  |  | 
CN(Cc1ccco1)c1ncnc2ccc(-c3ccccc3C(F)(F)F)cc12 | > 11.4 µM (inactive) | 4.42% (inactive) | 5.01 µM (active) | -18.5% (inactive) | -19.3% (inactive) | > 46 µM (inactive) | > 46 µM (inactive) | inactive |  | inactive | -0.853% (inactive) | 20.9 | 18.1 | inactive | inactive | inactive |  | 3.16 µM (active) |  | 
CC(=O)NCCNc1ccnc(-c2ccccc2C(F)(F)F)n1 | > 11.4 µM (inactive) | 0.161% (inactive) | 15.8 µM (active) | -3.29% (inactive) | 11.9% (inactive) | > 46 µM (inactive) | > 46 µM (inactive) | inactive | inactive | inactive | 4.45% (inactive) | 8.35 | 14.6 | inactive | inactive | inactive |  |  |  | 
N#Cc1cccc(-c2cncnc2NCc2cccs2)c1 | > 11.4 µM (inactive) | -2.15% (inactive) | 1.58 µM (active) | -0.972% (inactive) | 3.27% (inactive) | > 46 µM (inactive) | > 46 µM (inactive) | inactive |  | inactive | 6.17% (inactive) | 15.7 | 18.5 | inactive | inactive | inactive |  | 7.94 µM (active) | 1.26 µM (active) | 
CNc1ncnc2ccc(-c3ccccc3C)cc12 | > 11.4 µM (inactive) | -4.22% (inactive) |  | 3.06% (inactive) | -3.66% (inactive) | > 46 µM (inactive) | > 46 µM (inactive) | inactive |  |  | -7.2% (inactive) | -12.3 | -15.2 | 8.91 µM (active) | inactive | inactive |  |  |  | 
COCCNc1cc(-c2c(C)noc2C)ncn1 | > 11.4 µM (inactive) | -3.45% (inactive) | 10 µM (active) | 3.73% (inactive) | 0.472% (inactive) | > 46 µM (inactive) | > 46 µM (inactive) | inactive | inactive |  | 8.14% (inactive) | 13 | 22.2 |  | inactive | inactive |  |  |  | 
CCNc1ncc2nc(C)c(=O)n(Cc3cccs3)c2n1 | > 11.4 µM (inactive) | 19% (inactive) | 2 µM (active) | -12.9% (inactive) | -7.43% (inactive) | > 9.22 µM (inactive) | > 46 µM (inactive) | inactive |  | inactive | 6.19% (inactive) | -9.24 | -5.88 | inactive | inactive | inactive |  |  |  | 
CNc1cc(-c2c(C)noc2C)ncn1 | > 11.4 µM (inactive) |  | 5.01 µM (active) | 3.01% (inactive) | 27.1% (inactive) | > 46 µM (inactive) | > 46 µM (inactive) | inactive | inactive |  | 4.96% (inactive) | 25.8 | 27.2 | inactive | inactive | inactive |  |  |  | 3.16 µM (active)
Cc1ccccc1-c1nc(NCc2cccs2)c2ccccc2n1 |  |  |  | -9.98% (inactive) | -16.7% (inactive) | > 46 µM (inactive) | > 46 µM (inactive) | inactive |  |  | 5.52% (inactive) | -1.85 | 1.44 | inactive | 14.1 µM (active) | inactive |  |  |  | 
COc1ccccc1CNc1ncncc1-c1cccnc1 | > 11.4 µM (inactive) | 3.62% (inactive) | 0.794 µM (active) | 2.12% (inactive) | 5.57% (inactive) | > 46 µM (inactive) | > 46 µM (inactive) | inactive | inactive | inactive | 3.76% (inactive) | 11.7 | 13.8 | inactive |  | inactive |  |  | 0.794 µM (active) | 
COc1ccc(CNc2cc(-c3ccccc3Cl)ncn2)c(OC)c1 | > 11.4 µM (inactive) | -3.31% (inactive) |  | -0.814% (inactive) | 7.16% (inactive) | > 46 µM (inactive) | > 46 µM (inactive) | inactive |  | inactive | 5.7% (inactive) | 19.5 | 25 | inactive |  | inactive |  | 2 µM (active) | 6.31 µM (active) | 
